Experimental data published in PubChem BioAssay (NCI).
This is part of a sample that, as a whole, favours compounds with a hit. Of some 79,000 tested, about 15% had one in any assay. Values without a mark were called inactive. Activity calls are given as the source filed them. Cut-off read from the data, not from the text of the source: active = growth inhibition above about 70%; inactive = the rest.

Legend:
[1] = NCI Yeast Anticancer Drug Screen. Data for the rad50 strain (AID 155);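 note: 0% = growth of vehicle-only cultures of the same strain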; conditions: S. cerevisiae rad50 strain growth inhibition, hits give high values
In short: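 Inhibition values express reduced yeast growth in compound-treated cultures relative to vehicle-treated controls.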

[2] = NCI Yeast Anticancer Drug Screen. Data for the mec2-1 strain (AID 157); conditions: S. cerevisiae mec2-1 strain, hits give high values
In short: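 Test agents were screened against the mec2-1 yeast strain, with defined DNA repair or cell cycle alteration. Growth was scored as inhibition against vehicle-only controls.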

[3] = NCI Yeast Anticancer Drug Screen. Data for the sgs1 mgt1 strain (AID 161);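 note: 0% = growth of cultures given vehicle only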; conditions: S. cerevisiae sgs1 mgt1 strain, hits give high values
In short: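 Inhibition of yeast growth, normalised to vehicle-treated controls, is reported for a strain bearing genetic alterations in DNA damage repair.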

[4] = NCI Yeast Anticancer Drug Screen. Data for the cln2 rad14 strain (AID 165);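 note: 0% = growth equal to vehicle treated cultures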; conditions: S. cerevisiae cln2 rad14 strain, hits give high values
In short: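 Growth of compound-exposed yeast (cln2 rad14 genotype) measured and expressed as inhibition relative to vehicle.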

[5] = NCI Yeast Anticancer Drug Screen. Data for the bub3 strain (AID 167); conditions: S. cerevisiae bub3 mutant strain, hits give high values
In short: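 Steps: expose the mutant yeast strain to compound; grow alongside vehicle-treated cultures; measure growth; express inhibition against the vehicle cultures.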

[6] = NCI Yeast Anticancer Drug Screen. Data for the mlh1 rad18 strain (AID 175); conditions: S. cerevisiae mlh1 rad18 strain growth inhibition, hits give high values
In short: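 In this whole-cell yeast screen, a strain with altered DNA damage repair is challenged with compound, and its growth is measured against matched vehicle-treated controls.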

[7] = at 5.0 µM (retest, dose inferred, filed as 0.5)
[8] = at 50.0 µM (retest, dose inferred, filed as 5.0)

Row | SMILES | growth inhibition [1, 7] [%] | growth inhibition [1, 8] | growth inhibition ([1]; at 50.0 µM) | growth inhibition [2, 7] [%] | growth inhibition [2, 8] | growth inhibition ([2]; at 50.0 µM) | growth inhibition [3, 7] [%] | growth inhibition [3, 8] | growth inhibition ([3]; at 50.0 µM) | growth inhibition [4, 7] [%] | growth inhibition [4, 8] | growth inhibition ([4]; at 50.0 µM) | growth inhibition [5, 7] [%] | growth inhibition [5, 8] | growth inhibition ([5]; at 50.0 µM) | growth inhibition [6, 7] [%] | growth inhibition [6, 8] | growth inhibition ([6]; at 50.0 µM)
1 | O=C(OCCCC(C(=O)c1ccccc1)=P(c1ccccc1)(c1ccccc1)c1ccccc1)c1ccccc1 | 35 | 99% (active) | 84.8% (active) | 36 | 99% (active) | 36.8% | 33 | 99% (active) | 61.5% | 6 | 98% (active) | 9.75% | 14 | 99% (active) | 23.4% | – | – | –
2 | CCC(C)CNCCCCCNc1cc(OC)cc2cccnc12 (stereo not drawn) | 37 | 67% | 45.5% | 35 | 62% | 43.9% | 38 | 87% (active) | 66.5% | 47 | 57% | 48.2% | 39 | 75% (active) | 90.3% (active) | – | – | –
3 | CCCN(Cc1ccccc1)S(=O)(=O)c1ccc(C)cc1 | -4 | 95% (active) | -14.1% | -4 | 97% (active) | -3.65% | -5 | 95% (active) | 16% | -6 | 93% (active) | -19.5% | 7 | 96% (active) | 63.7% | -5 | 96% (active) | -7.75%
4 | COCCn1cc(F)c(=O)[nH]c1=O | 15 | 16% | -8.7% | 0 | 2% | -2.25% | 3 | 47% | 33.2% | 6 | 8% | 46.3% | 8 | 5% | -20.6% | 9 | 20% | -5.45%
5 | Clc1ccc(/C=N\Nc2ccccc2)c(Cl)c1 | 4 | 99% (active) | 76.8% (active) | 1 | 99% (active) | 44.9% | -1 | 98% (active) | 30.1% | 2 | 86% (active) | -6.9% | -2 | 99% (active) | 31.7% | 1 | 99% (active) | 66.4%
6 | CC(C)SC(=S)Nc1cc(C(F)(F)F)ccc1Cl | -2 | 99% (active) | 99.5% (active) | 2 | 98% (active) | 99.7% (active) | 0 | 100% (active) | 99.6% (active) | -15 | 98% (active) | 99.4% (active) | 2 | 91% (active) | 99.5% (active) | 0 | 97% (active) | 99.5% (active)
7 | O=C(O)c1c2c(c(O)c3c1CN(C1CCCCC1)CO3)OCN(C1CCCCC1)C2 | 8 | 35% | 50.4% | 3 | 8% | 53.1% | 4 | 25% | 72.1% (active) | -17 | 5% | 73.7% (active) | 2 | 11% | 32.1% | – | – | –
8 | C/C(=N/NC(=S)N1CCCCC1)c1cccc(/C(C)=N\NC(=S)N2CCCCC2)n1 | -13 | 93% (active) | 74.2% (active) | -1 | 95% (active) | 88% (active) | 6 | 96% (active) | 74.7% (active) | -10 | 94% (active) | 87.3% (active) | 8 | 94% (active) | 90% (active) | – | – | –
9 | O=C1OC(c2ccccc2)(c2ccccc2)CC1CN1CCOCC1 (stereo not drawn) | -16 | 73% (active) | 87.8% (active) | -4 | 87% (active) | 82.6% (active) | -1 | 84% (active) | 90% (active) | -9 | 72% (active) | 66% | 1 | 93% (active) | 87% (active) | 2 | 88% (active) | 79.7% (active)
10 | O=c1[nH]c2c([N+](=O)[O-])cc(Cl)cc2nc1/C=C(\O)c1cccc2ccccc12 | 0 | 86% (active) | 77% (active) | 10 | 75% (active) | 62.2% | -10 | 81% (active) | 89.5% (active) | -1 | 87% (active) | 82.4% (active) | -3 | 88% (active) | 71.5% (active) | -7 | 85% (active) | 72.2% (active)
